# Bioassay records deposited in PubChem by The Scripps Research Institute Molecular Screening Center.
# MsrA act: bovine MsrA enzyme activators, primary screen, biochemical, absorbance, HTS; Methionine sulfoxide reductase A (Bos taurus); activation, % at 10.6 µM; AID 602163, 2012; 0.3% of 360,000 active; purified bovine MsrA, absorbance read-out; in the data active means activation above about 7.5%;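 further: 0% = vehicle and 100% = reference activator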
# HGIII-sPLA2 inh: human group III sPLA2 inhibitors, primary screen, biochemical, QFRET, BODIPY PC-A2 liposome substrate; Group 3 secretory phospholipase A2 (Homo sapiens), Q9NZ20; 0.56% of 370,000 active; inhibition, % at 12.2 µM; QFRET BODIPY PC-A2 liposome hydrolysis, fluorescence;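 active means inhibition above mean plus 3 SD of compounds lying within the high and low control bounds, cut at about 19% in these data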;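 further: 0% = median of test compound wells and 100% = no enzyme DMSO wells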
# Target sequence (Q9NZ20 whole entry, looked up): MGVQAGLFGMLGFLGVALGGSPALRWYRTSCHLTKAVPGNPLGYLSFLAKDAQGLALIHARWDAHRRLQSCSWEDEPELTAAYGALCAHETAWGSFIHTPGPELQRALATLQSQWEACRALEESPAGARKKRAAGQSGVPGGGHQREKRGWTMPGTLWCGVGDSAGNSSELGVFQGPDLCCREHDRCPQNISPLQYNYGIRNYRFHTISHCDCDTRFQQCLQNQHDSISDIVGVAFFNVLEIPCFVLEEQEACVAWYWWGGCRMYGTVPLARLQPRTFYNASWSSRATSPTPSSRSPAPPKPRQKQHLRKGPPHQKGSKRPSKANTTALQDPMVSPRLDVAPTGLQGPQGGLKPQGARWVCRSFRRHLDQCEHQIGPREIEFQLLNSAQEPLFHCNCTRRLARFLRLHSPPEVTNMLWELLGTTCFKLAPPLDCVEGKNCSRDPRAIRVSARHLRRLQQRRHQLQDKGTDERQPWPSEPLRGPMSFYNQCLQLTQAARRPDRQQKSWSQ
# rCAG binder-1: binders of r(CAG) RNA repeats, primary screen, biochemical, fluorescence; r(CAG) RNA repeat, TO-PRO-1 dye displacement fluorescence; AID 651821, 2012; inhibition, % at 3 µM; 1.3% of 370,000 active;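 active means inhibition above the plate cutoff, the mean of all test compounds on that plate plus 3 SD, cut at about 35% in these data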;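 further: 0% = DMSO alone and 100% = 100 µM mitoxantrone as full dye displacement; higher means more dye released from RNA so lower well fluorescence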
# MsrA inh: bovine MsrA enzyme inhibitors, primary screen, biochemical, absorbance, HTS; inhibition, % at 15.5 µM; 0.75% of 360,000 active; purified bovine MsrA, absorbance read-out; Methionine sulfoxide reductase A (Bos taurus); in the data active means inhibition above about 4.5%;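 further: 0% = vehicle wells with enzyme and 100% = reference inhibitor wells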
# rCAG binder conf: small molecules binding CAG repeat RNA – biochemical, fluorescence, confirmation. shares compounds with rCAG binder-1. r(CAG) RNA repeat, TO-PRO-1 dye displacement fluorescence. inhibition, % at 3 µM. 70% of 4,300 active;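 active means inhibition above a per-plate cutoff, the mean inhibition of sample wells plus 3 SD, cut at about 35% in these data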;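 further: loss of TO-PRO-1 fluorescence as compound displaces dye from 1x1 AA loop RNA; 0% = DMSO only wells and 100% = 100 µM mitoxantrone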
# DNA CAG counter: displacement of TO-PRO-1 from CAG DNA duplex, counter-screen for rCAG RNA repeat binder project, biochemical, fluorescence, TO-PRO-1 dye, d(CAG) DNA oligo. shares compounds with rCAG binder-1. d(CAG) DNA oligo TO-PRO-1 dye displacement. inhibition, % at 3 µM. 94% of 4,300 active. AID 652068, 2013;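 active means inhibition above its plate's cutoff, the mean test-well inhibition plus 3 SD, cut at about 4.8% in these data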;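 further: 0% = DNA dye mix with DMSO and 100% = 100 µM mitoxantrone; hits displace the dye from DNA and so lower well fluorescence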
# dCAG dye DR: inhibitors of DNA CAG/GTC TO-PRO-1 complex, dose response, counter-screen for rCAG RNA repeat binder project, biochemical, fluorescence, TO-PRO-1 dye; shares compounds with rCAG binder-1; DNA CAG/GTC duplex TO-PRO-1 dye displacement fluorescence; IC50, µM; 20% of 250 active; AID 686960, 2013; in the data active means IC50 below about 10 µM
# dCAG DNA bind: TO-PRO-1 dye complex inhibitors on d(CAG) DNA, dose response, counter-screen, biochemical, fluorescence, late stage. 80% of 30 active. IC50, µM. d(CAG) DNA duplex TO-PRO-1 dye displacement. shares compounds with rCAG binder-1. AID 720649, 2013
# rCAG binder-2: molecules binding r(CAG) RNA repeats, late stage dose response, late-stage follow-up, biochemical, fluorescence, dose response, powder samples | shares compounds with rCAG binder-1 | r(CAG) RNA TO-PRO-1 dye displacement | IC50, µM | 100% of 30 active | AID 720651, 2013
# * = called active by the depositor; i = inactive; . = no result shown. Hits are enriched below; roughly 2.8% of the tested compounds scored in any of these assays. Unless noted, how the calls were made is not given here.
SMILES,MsrA act,HGIII-sPLA2 inh,rCAG binder-1,MsrA inh,rCAG binder conf,DNA CAG counter,others
O=C(C1=NN[C@@H]2C(=O)N(c3cccc(C(F)(F)F)c3)C(=O)[C@H]12)C(c1ccccc1)c1ccccc1,-4.9,-39.2,54.5*,0.2,26.6,8.9*,
O=C(Nc1ccc(S(=O)(=O)Nc2ncccn2)cc1)c1ccccc1NS(=O)(=O)c1ccc(Cl)cc1,-0.3,-4.3,41.5*,-0.9,65.5*,26.1*,
Cc1ccc(S(=O)(=O)NC(=O)C2(C)CCN2C(=O)C2(c3ccc(Cl)cc3)CCC2)cc1 (stereo not drawn),3.1,-12.2,42.5*,1.4,38.7*,10.0*,
Cc1ccc(NC(=O)CN2C(=O)S/C(=C/c3ccc(O)c([N+](=O)[O-])c3)C2=O)cc1C,-3.4,-9.2,93.7*,2.2,79.7*,46.1*,
CN1CCN(C(=O)/C(=C/c2ccc(F)cc2)c2ccsc2)CC1,-2.2,-0.3,-4.5,2.5,.,.,
O=C(NC(C(=O)N/N=C/c1cc([N+](=O)[O-])ccc1O)c1n[nH]c(=O)c2ccccc12)c1ccccc1 (stereo not drawn),-2.1,-35.9,84.2*,4.0,66.4*,28.1*,
CCOC(=O)N1CCN(c2ccc(S(=O)(=O)N3CCC(C)CC3)cc2[N+](=O)[O-])CC1,-9.4,-4.5,2.0,-0.3,.,.,
COc1cc(NS(=O)(=O)c2ccc(Nc3nc(-c4ccccc4)cs3)cc2)nc(OC)n1,-0.8,-162.4,87.1*,-0.5,83.4*,54.4*,
COc1ccccc1C(=O)NNC(=O)c1cccc(O)c1,-0.6,-4.0,0.4,-1.5,.,.,
CC(OC(=O)CN1C(=O)NC2(CCCC2)C1=O)C(=O)Nc1cccc(Cl)c1 (stereo not drawn),-2.5,-8.6,-2.9,-0.9,.,.,
Cc1cccc(OCc2nnc(SCC(=O)NC3CCCCC3)n2C)c1,-1.4,-0.2,-5.2,-0.8,.,.,
COc1ccc(N2CCN(C(c3ccccc3OC)c3nnnn3Cc3ccco3)CC2)cc1 (stereo not drawn),-9.5,-0.9,-7.3,0.1,.,.,
CCC(Sc1nc2ccsc2c(=O)n1Cc1ccc(C(=O)O)cc1)C(=O)Nc1ccc(C)c(Cl)c1 (stereo not drawn),-1.4,-27.8,74.0*,-0.8,79.5*,48.7*,
Cc1ccc(NC(=S)NNC(=O)C2CC2c2ccc(C)cc2)cc1 (stereo not drawn),-10.9,14.7,4.8,-0.7,.,.,
OC12CCCCC1C(c1ccc3c(c1)OCO3)N(Cc1ccccc1F)CC2 (stereo not drawn),-7.5,-2.1,0.2,0.1,.,.,
CCc1ccc([C@@H]2CC=C(C(=O)O)[C@H](c3ccc(Cl)cc3)N2S(=O)(=O)c2ccc(C)cc2)cc1,-0.2,-41.5,83.2*,0.5,84.8*,54.3*,
O=[N+]([O-])c1cc(S(=O)(=O)C(F)(F)F)ccc1Sc1nc2ccccc2[nH]1,0.7,-8.9,8.7,-0.3,.,.,
N#C/C(=C\c1ccc(O)c(Br)c1)C(=O)NCc1ccccc1,-2.6,-9.7,19.7,-1.1,.,.,
CC(/C=C1\SC(=S)N(NS(=O)(=O)c2ccccc2)C1=O)=C\c1ccccc1,-0.8,-13.7,73.6*,1.4,87.0*,53.8*,
COc1cc2c(cc1OC)C(c1ccccc1)N(Cc1ccc(S(=O)(=O)NC(=O)c3ccco3)cc1)CC2 (stereo not drawn),-2.6,-15.6,39.8*,1.2,39.4*,11.3*,
NC(=O)c1sc(-c2ccsc2)cc1NS(=O)(=O)c1ccc(C(F)(F)F)cc1,-5.3,-33.8,55.6*,0.1,77.1*,29.6*,dCAG dye DR=7.04*;dCAG DNA bind=4.43*;rCAG binder-2=1.49*
CCc1cc(C(=O)c2ccc(OC)cc2)c(NC(=O)CCC(=O)O)s1,-4.8,0.8,14.2,-0.1,.,.,
Cc1ccccc1C(=O)NNC(=O)c1cc(N)cc([N+](=O)[O-])c1,-2.9,11.5,5.4,1.1,.,.,
O=C(O)CSC(=S)N1CCCC1,1.1,1.3,-0.8,2.4,.,.,
O=C1C=CC2=C3c4cc(O)c(O)cc4CC3(O)COC2=C1O (stereo not drawn),-16.1,-8.1,43.4*,0.5,62.8*,33.8*,
SMILES,MsrA act,HGIII-sPLA2 inh,rCAG binder-1,MsrA inh,rCAG binder conf,DNA CAG counter,others
CC1(C)Nc2ccc(O)cc2-c2c1ssc2=S,-6.1,4.8,9.9,0.1,.,.,
CS(=O)(=O)N1CCN(C(=O)c2ccccc2F)CC1,-2.1,-1.3,-0.8,-1.6,.,.,
CC(=O)c1sc(-c2ccccc2)cc1NS(=O)(=O)c1ccccc1,-1.4,1.7,82.6*,0.8,10.8,2.5,
O=C(Nc1cc(S(=O)(=O)N2CCOCC2)ccc1O)c1ccc(NS(=O)(=O)c2ccc(Cl)s2)cc1,-7.1,-19.1,63.8*,2.9,42.0*,12.2*,
CCc1ccc([C@@H]2CC=C(C(=O)O)[C@H](c3ccc(C)cc3)N2S(=O)(=O)c2ccc(C)cc2)cc1,-3.4,-39.5,79.0*,0.4,82.3*,49.7*,
C/C(=N\NC(=O)c1ccc(-c2ccccc2)cc1)C1C(=O)c2ccccc2C1=O,-2.1,-0.8,47.0*,0.9,82.8*,49.5*,
Cc1cc(C)c(C)c(S(=O)(=O)N2CCN(C(=O)CNC(=O)c3ccco3)CC2)c1C,-12.5,16.7,-3.9,0.9,.,.,
CC(=O)c1ccc(NC(=O)Nc2sc(NS(=O)(=O)c3ccccc3)nc2C)cc1,-0.6,-3.6,37.9*,0.9,21.9,8.2*,
O=C(O)C(Cc1c[nH]c2ccccc12)N1C(=O)C2C3c4ccccc4C(c4ccccc43)[C@@H]2C1=O (stereo partly drawn),-2.4,-87.5,49.9*,1.1,44.8*,12.4*,
Cc1cc(NS(=O)(=O)c2ccc(NC(=O)c3oc4ccccc4c3C)cc2)no1,1.4,-39.0,40.7*,0.1,41.0*,11.2*,
Brc1ccc(-c2csc(N/N=C/c3ccco3)n2)cc1,-5.0,0.9,17.1,0.8,.,.,
O=C(CC1SC(=O)N(c2ccccc2)C1=O)Nc1ccc(Br)cc1 (stereo not drawn),-4.9,-17.6,42.1*,-0.3,8.8,8.1*,
CC1(C(=O)NS(=O)(=O)Cc2ccccc2)CCN1C(=O)Cc1ccc(-c2ccccc2)cc1 (stereo not drawn),0.8,-23.8,57.6*,0.1,49.7*,13.8*,
COc1cc(OC)cc(-c2c(C#Cc3ccsc3)c3cc(-c4ccc5[nH]ccc5c4)ccc3n2C)c1,-7.2,1.7,37.0*,1.8,33.3,21.5*,
CCCOc1ccc(N2C(=O)CC(S/C(N)=N/N=C(\C)c3cccs3)C2=O)cc1 (stereo not drawn),-9.0,-66.7,65.7*,0.3,70.3*,26.0*,dCAG dye DR=>29.9
CC1(C(=O)NS(=O)(=O)c2ccc(Cl)cc2)CCN1C(=O)CCc1ccccc1 (stereo not drawn),-1.4,-1.6,11.3,-1.6,.,.,
